GDH-TPI counter-1 = counter-screen for M. tuberculosis FBA inhibitors: GDH-TPI coupled enzymes; 1.2% of 360,000 active; GDH-TPI coupled enzyme counterscreen, NADH absorbance; inhibition, % at 4.8 µM; in the data active = inhibition above about 30%
Mtb bLac sens = beta-lactam sensitization of Mtb H37Rv; M. tuberculosis H37Rv growth with meropenem, percent inhibition; 0.27% of 330,000 active; inhibition, % at 25 µM; AID 434955; call rule not given here;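 note: growth measured after seven days incubation then overnight dye step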
RecA intein inh = blocks M. tuberculosis RecA intein splicing. 0.75% of 290,000 active. P9WHJ3. cell-free RecA intein splicing, fluorescence. inhibition, % (concentration not given with the values); in the data active = inhibition above about 30%
UGM FP inh = Mtb UDP-galactopyranose mutase inhibition; P9WIQ1; purified UGM, fluorescence polarization probe displacement; inhibition, % at 10 µM; 0.06% of 320,000 active; in the data active = inhibition above about 10%, passing the limit was not always enough
Mtb FBA inh = inhibitors of M. tuberculosis fructose-bisphosphate aldolase. purified M. tuberculosis FBA, fluorescence read-out. inhibition, % at 1 µM. 2.3% of 360,000 active. AID 588726
Target sequence (P9WQA3 whole entry, looked up): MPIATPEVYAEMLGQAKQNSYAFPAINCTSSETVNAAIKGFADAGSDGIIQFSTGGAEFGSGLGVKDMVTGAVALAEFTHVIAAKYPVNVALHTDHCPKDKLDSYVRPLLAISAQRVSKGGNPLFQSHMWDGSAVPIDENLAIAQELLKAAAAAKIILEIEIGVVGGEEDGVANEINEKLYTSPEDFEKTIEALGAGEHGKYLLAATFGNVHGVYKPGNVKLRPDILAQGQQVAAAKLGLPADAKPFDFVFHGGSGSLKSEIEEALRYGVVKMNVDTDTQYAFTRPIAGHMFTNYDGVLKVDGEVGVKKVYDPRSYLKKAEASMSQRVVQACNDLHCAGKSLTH
Rv3671c protease = inhibitors of M. tuberculosis serine protease Rv3671c | 0.048% of 320,000 active | inhibition, % at 5.96 µM | AID 2606; in the data active = inhibition above about 38%;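 note: extracellular domain of Rv3671c used as enzyme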
Mtb FBA inh conf = Mtb FBA inhibition, confirmed. shares compounds with Mtb FBA inh. purified M. tuberculosis FBA, fluorescence read-out. inhibition, % at 1 µM. 78% of 5,600 active
GDH-TPI counter-2 = inhibits GDH-TPI coupling enzymes, flagging Mtb FBA hits; 81% of 5,600 active; inhibition, % at 1 µM; GDH-TPI coupled enzyme counterscreen, fluorescence; shares compounds with Mtb FBA inh; in the data active = inhibition above about 10%
A number is an active result; . = inactive; ? = inconclusive; / = no result shown; + = active, no number. An excerpt weighted towards active compounds, which were near 4% of everything screened. Cut-off read from the data, not from the text of the source, unless noted: active = inhibition above about 27%; inactive = the rest.

SMILES | GDH-TPI counter-1 | Mtb bLac sens | RecA intein inh | UGM FP inh | Mtb FBA inh | Rv3671c protease | Mtb FBA inh conf | GDH-TPI counter-2
COc1ccc(-c2cn3nc(SCC(=O)NC4CCCCC4)ccc3n2)cc1 | . | . | . | . | 28 | . | 74 | 41
COc1ccc(C(CNC(=O)c2ccc(-n3cnnn3)cc2)N2CCOCC2)cc1 (configuration not stated) | . | . | . | . | 43.2 | . | 174.9 | 152.8
CCc1nccc2c1[nH]c1ccccc12 | . | . | . | . | 81 | . | + | 161
COc1ccc(C(=O)C2CCCN(S(=O)(=O)c3cccnc3)C2)c(C)c1 (configuration not stated) | . | . | . | . | . | . | / | /
CCOC(=O)c1[nH]c(=O)[nH]c1CNc1ccccc1C#N | . | . | . | . | . | . | / | /
Cc1ccccc1N1CCN(S(=O)(=O)c2nnc(NC(=O)CC(C)C)s2)CC1 | . | . | . | . | . | . | / | /
COc1ccccc1CNC(=O)c1ccccc1N | . | . | . | . | 54 | . | 60 | 51
O=C(Nc1nc2ccccc2s1)c1cc2c(s1)-c1ccccc1OC2 | . | . | . | . | . | . | / | /
Nc1cccc2[nH]c(=O)c3ccccc3c12 | . | / | / | / | 61 | / | 199 | 158
Cc1c(Cc2ccccc2)c(=O)oc2cc(OCC(=O)NCC(O)c3ccccc3)ccc12 (configuration not stated) | . | . | . | . | 79.5 | . | + | +
CCC(C)NC(=O)c1c(N)n(CCCOC)c2nc3ccccc3nc12 (configuration not stated) | . | . | . | . | 94 | . | + | +
COc1ccc(NC(=O)c2cnc(SC)nc2C)c(OC)c1 | . | . | . | . | . | . | / | /
COCc1cc(=O)n2[nH]c(-c3ccco3)cc2n1 | . | . | . | . | 33.6 | . | . | .
C=CCN(CC=C)Cc1c(O)ccc2c(=O)c(-c3ccccc3)coc12 | . | . | . | . | 52.6 | . | 33.5 | 26.7
CCOC(=O)c1cnc2sc3c(n2c1=O)CCCC3 | . | . | / | . | 107.5 | . | 53.2 | 45.0
CC1CC(C)CN(C(=O)Cn2c(=O)oc3cc(S(=O)(=O)N4CCCC4)ccc32)C1 (configuration not stated) | . | . | . | . | . | . | / | /
Cc1ccccc1NCc1nnc2n1CCCCC2 | . | . | . | . | . | . | / | /
CCOCCCNC(=O)c1oc2ccc3c(c2c1C)C(O)CC(C)(C)O3 (configuration not stated) | . | . | . | . | 33 | / | 35 | 25
CCN(CC)c1ccc(C2C(C(=O)Nc3ccccn3)=C(C)NC3=C2C(=O)CC(C)(C)C3)cc1 (configuration not stated) | . | . | . | . | . | . | / | /
COc1ccc(CN2CCNC(=O)C2CC(=O)NCCCn2nnc3ccccc32)cc1C (configuration not stated) | . | . | . | . | . | . | / | /
CCCn1c(SCC(=O)Nc2c(C)cccc2CC)nnc1C(C)C | . | . | . | . | 39 | . | 118 | 111
CCCc1cc(=O)oc2cc(C)cc(OC(C)C(=O)NCc3ccccn3)c12 (configuration not stated) | . | . | . | . | 64.8 | . | + | +
CC(=O)c1ccc(N2CCCCC2)c(F)c1 | . | . | . | . | . | . | / | /
N#C/C(=C\c1c(N2CCCCC2)nc2ccccn2c1=O)C(=O)NC1CCS(=O)(=O)C1 (configuration not stated) | . | ? | . | . | . | . | / | /
NNC(=O)c1sc(-c2ccccc2)cc1N | . | . | . | . | 41 | . | . | .
COc1ccc2oc(C(=O)OC(C)C(=O)N3CCC(C)CC3)c(C)c2c1 (configuration not stated) | . | . | / | . | 44 | . | + | +
CC1CCCCC12NC(=O)N(CC(=O)Nc1ccccc1-c1ccccc1)C2=O (configuration not stated) | . | . | . | . | . | . | / | /
Cc1ccccc1CNC(=O)c1ccccc1N | . | . | . | / | 78 | . | + | 191
Cc1ccc(S(=O)(=O)Nc2ccc3c(c2)c2c(n3S(=O)(=O)c3ccc(C)cc3)CCCC2=O)cc1 | . | . | . | . | . | . | / | /

High-throughput results deposited in PubChem by several laboratories.
